Assay [1] concerns the target T1, Aspartate--tRNA(Asp/Asn) ligase (Mycobacterium tuberculosis (strain ATCC 25618 / H37Rv)) (UniProt P9WFW3). Also: in the data most compounds retested in dose-response had high values.
T1 sequence (whole entry): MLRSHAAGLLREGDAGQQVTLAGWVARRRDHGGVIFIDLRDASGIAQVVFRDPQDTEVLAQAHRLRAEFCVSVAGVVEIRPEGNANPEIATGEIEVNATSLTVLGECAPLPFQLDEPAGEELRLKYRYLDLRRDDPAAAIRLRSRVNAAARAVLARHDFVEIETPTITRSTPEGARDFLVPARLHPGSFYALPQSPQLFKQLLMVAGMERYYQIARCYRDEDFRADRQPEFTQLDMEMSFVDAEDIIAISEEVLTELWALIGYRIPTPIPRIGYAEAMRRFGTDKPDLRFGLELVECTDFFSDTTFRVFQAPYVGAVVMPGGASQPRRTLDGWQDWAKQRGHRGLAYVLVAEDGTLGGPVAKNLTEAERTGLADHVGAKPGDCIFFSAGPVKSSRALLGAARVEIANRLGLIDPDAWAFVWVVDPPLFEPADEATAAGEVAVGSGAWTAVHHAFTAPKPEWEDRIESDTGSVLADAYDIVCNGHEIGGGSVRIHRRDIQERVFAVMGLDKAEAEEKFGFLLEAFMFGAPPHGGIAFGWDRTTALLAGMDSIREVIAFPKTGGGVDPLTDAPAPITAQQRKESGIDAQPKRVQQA
Put plainly: Assay for Asp RNA synthetase-1 from Mycobacterium tuberculosis. The assay is classed as functional. The arrangement: scale not given: direction of the effect not stated beside the values. The note with it: 30 µM.

The target of assay [2] is Shiga toxin 2 (Escherichia coli O157:H7) (UniProt P09385+P09386). Put plainly: E. coli 0.157:H7 Shiga Toxin SOP - stx2 screening assay. The assay is classed as functional. The arrangement: scale not given: direction of the effect not stated beside the values. To be noted: 30 µM.

Consider `CCC1(CC)Cc2ccccc2-c2nc(NCCO)[nH]c(=O)c21`, for which the figures for the Percent Effect in assay [1] and in assay [2] were 6.5% and 17.7%, respectively.

Turning to `CC(C)CN1CCN(C(=O)Nc2cc(C(F)(F)F)c[nH]c2=O)CC1`, the results for the Percent Effect in assay [1] and in assay [2] were -1.79% and 5.35%, respectively.

For the molecule `CN(C)[C@@H]1CN(Cc2ccco2)C[C@@H]2CCCO[C@@H]21`, the Percent Effect in assay [1] is -2%; in assay [2], 6.7%.

Take `CCc1nc(CC(=O)Nc2cnn(CC3CCCO3)c2)cs1` (configuration not stated): the values for the Percent Effect in assay [1] and in assay [2] were 1.86% and -10.7%, respectively.

`O=c1cc2c(nn1CN1CCN(c3cccc(Cl)c3)CC1)CCC2`: the values for the Percent Effect in assay [1] and in assay [2] were -1.19% and -4.9%, respectively.

Regarding `CCOC1CCN(C(=O)c2cnn(-c3ccccc3Cl)c2)CC1`, the Percent Effect in assay [1] is 2.29%; in assay [2], 28.9%.

As to `COC(=O)CCNC(=O)c1ccoc1CN1c2ccccc2CC1C` (configuration not stated), the Percent Effect in assay [1] was 0.0912%; in assay [2] it was -1.74%.

For `CC(NC(=O)NCCCn1cncn1)c1ccc2c(c1)OCCO2` (configuration not stated), the results for the Percent Effect in assay [1] and in assay [2] were 0.175% and 17.4%, respectively.

As to `Cc1ccc(C(=O)N2CCC3(CC2)CCN(CCN(C)C)C3=O)cn1`, the Percent Effect is -4% in assay [1] and -1.78% in assay [2].

Consider `Cc1n[nH]c(C)c1NC(=O)CN1CCn2c(nnc2C(C)C)C1`, for which the figures for the Percent Effect in assay [1] and in assay [2] were 0.173% and 13.2%, respectively.

`COCCN1CCN(C(=O)c2ccncc2F)Cc2cccnc21`: the Percent Effect in assay [1] is -0.348%; in assay [2], -48.6%.

Consider `Nc1nc(CCC(=O)N2CCOC(CC3CCCCC3)C2)cs1` (configuration not stated), for which the Percent Effect is -4.71% in assay [1] and 19% in assay [2].

With `Cc1ccc(C)c(OC2CCN(C(=O)c3ccc(O)nc3)CC2)c1`, the Percent Effect in assay [1] was -0.922%; in assay [2], 26.4%.

For `CCS(=O)(=O)N(C)CC(=O)Nc1ccc(Br)cn1`, the values for the Percent Effect in assay [1] and in assay [2] were -2.34% and -12.9%, respectively.

For the molecule `CCCc1nc(C(C)(C)NC(=O)C2CC(=O)N(CC3CC3)C2)no1` (configuration not stated), the Percent Effect turned out to be 3.35% in assay [1] and 20% in assay [2].

`Cc1cccc(CN2C(=O)CCC23CCN(c2ncc(F)cn2)CC3)n1`: the Percent Effect in assay [1] is -0.66%; in assay [2], -5.21%.

Take `CCCc1n[nH]c(C2CN(C(=O)C3=COCCC3)CCO2)n1` (configuration not stated): the Percent Effect was -5.39% in assay [1] and 19% in assay [2].

As to `Cc1ccc(C(=O)N2C[C@@H](OCC3CCOCC3)[C@H]3OCCC[C@H]32)o1`, the Percent Effect was -0.93% in assay [1] and -15.3% in assay [2].

As for `CCC(C)c1noc(C2CCN(C(=O)c3cccs3)CC2)n1` (configuration not stated), the Percent Effect was 4.84% in assay [1] and -48% in assay [2].

On to `CC(C)c1nn(C)c(N(C)C)c1CNCCC(=O)N(C)C`, for which the Percent Effect was -4.3% in assay [1] and 10.1% in assay [2].

Take `CCN(Cc1nc2c(cnn2C)c(=O)[nH]1)c1cccc(Cl)c1`: the Percent Effect in assay [1] stood at 0.461%; in assay [2], 19.9%.

As to `COCCn1ccc2cc(NC(C)=O)ccc21`, the Percent Effect in assay [1] was -5.18%; in assay [2], -9.31%.

With `Cc1nn(C)c(C)c1NC(=O)CCn1ncc2c(C)cccc21`, the figures for the Percent Effect in assay [1] and in assay [2] were 10.1% and -31.5%, respectively.

On to `CC(=O)N1CCC2(CCN(C(=O)c3ccc(C)c(C(F)(F)F)c3)CC2)C1`, for which the values for the Percent Effect in assay [1] and in assay [2] were 17.3% and -10.7%, respectively.

In the case of `COc1ccc(CNC(=O)C2(C#N)CCCC2)cc1`, the results for the Percent Effect in assay [1] and in assay [2] were 2.12% and 8.48%, respectively.

Regarding `COCC1CN(Cc2ccc(C)o2)Cc2ncn(CC3CC3)c21` (configuration not stated), the results for the Percent Effect in assay [1] and in assay [2] were -3.92% and -13.7%, respectively.

On to `Cc1nn(C)c(C)c1CNCc1ccnc(N2CCOCC2)c1`, for which the Percent Effect was -2.46% in assay [1] and -9.51% in assay [2].

In the case of `O=c1ccc(-c2cccs2)nn1CN1CCN(Cc2ccccc2)CC1`, the Percent Effect in assay [1] was -1.1%; in assay [2] it was 9.12%.

For the molecule `Cc1nc(O)cc(C2CCN(Cc3cccc(F)c3F)C2)n1` (configuration not stated), the figures for the Percent Effect in assay [1] and in assay [2] were -1.21% and -17.9%, respectively.

For the molecule `Cc1ccc(F)c(C(=O)N2CCN(S(C)(=O)=O)[C@@H](C)C2)c1`, the values for the Percent Effect in assay [1] and in assay [2] were -2.79% and -20.5%, respectively.

For `Cc1nn(C)c(Cl)c1C1CCCN1C(=O)c1cc(Cl)c[nH]1` (configuration not stated), the Percent Effect in assay [1] is 1.85%; in assay [2], 16.5%.

For the molecule `O=C(NCC1CCOCC1)[C@H]1C[C@@H]2CCN(Cc3ccncc3)C[C@@H]2O1`, the Percent Effect in assay [1] is 2.48%; in assay [2], -19.5%.

Regarding `O=C1CC(NCc2ccncc2)CN1Cc1cccc(F)c1` (configuration not stated), the Percent Effect in assay [1] is 2.73%; in assay [2], -1.08%.

Take `COc1ccccc1CNC(=O)N1CCCC(c2nncn2C)C1` (configuration not stated): the results for the Percent Effect in assay [1] and in assay [2] were -4.33% and 25.8%, respectively.

Consider `Cc1ncsc1C(=O)N(C)Cc1ccncc1`, for which the values for the Percent Effect in assay [1] and in assay [2] were -4.5% and 27.3%, respectively.

Regarding `COc1ccccc1C(=O)NC(CC(=O)O)c1cccs1` (configuration not stated), the Percent Effect in assay [1] is 5.75%; in assay [2], -32.6%.

`CCOC(=O)CCCNC(=O)CN1CCN(c2ncccn2)CC1`: the Percent Effect was 6.48% in assay [1] and -56.7% in assay [2].

With `CCOc1cccc(CNC(=O)NCC(O)c2cccc(F)c2)c1` (configuration not stated), the figures for the Percent Effect in assay [1] and in assay [2] were 9.63% and 16.2%, respectively.

`CC(C)OCCCNC(=O)c1ccc(-c2ccco2)[nH]c1=O`: the Percent Effect in assay [1] was -5.99%; in assay [2], 19%.

Take `Cc1cnn(CC2CCCCN2CC(=O)Nc2c(C)n[nH]c2C)c1` (configuration not stated): the Percent Effect was -1.88% in assay [1] and -12.9% in assay [2].

For the molecule `Cc1csc(N2CCCN(C(=O)C3(C#N)CCCCC3)CC2)n1`, the Percent Effect in assay [1] was -4.79%; in assay [2] it was 27.1%.

For `CS(=O)(=O)N1CCC2(CC1)CC(CC(=O)NC1CC1)c1ccccc12` (configuration not stated), the Percent Effect in assay [1] worked out at 6.15%; in assay [2], 4.11%.

With `COC(=O)CCC(=O)N1CCC2(CN(Cc3cccc(F)c3)C2)C1`, the Percent Effect in assay [1] turned out to be 8.76%; in assay [2], 2.07%.

Take `COc1cccc(CCNC(=O)CN2CCN(C)CC2C)c1` (configuration not stated): the Percent Effect came out at 0.495% in assay [1] and 20% in assay [2].

Regarding `COc1ccc(CCN2CCCC(CN(C)Cc3ccc(C)o3)C2)cc1` (configuration not stated), the Percent Effect was -1.25% in assay [1] and -11.5% in assay [2].

For `CCOC(=O)CN1CCC2(CC1)CC(=O)c1ccc(OC)cc1O2`, the figures for the Percent Effect in assay [1] and in assay [2] were -2.78% and 10.6%, respectively.

For the molecule `c1cncc(OCC2CN(Cc3ccco3)Cc3nccn3C2)c1` (configuration not stated), the results for the Percent Effect in assay [1] and in assay [2] were -1.34% and -17.2%, respectively.

Turning to `Cc1n[nH]c(C)c1NC(=O)CN1CCCC(CNC(=O)C(C)(C)C)C1` (configuration not stated), the Percent Effect was -4.35% in assay [1] and 19.6% in assay [2].

`CC(C)c1nn(C)c(N(C)C)c1CNCc1ccc2c(c1)OCO2`: the Percent Effect in assay [1] is -1.77%; in assay [2], 30.6%.

As for `Cc1cccc(-n2c(C)cc(C(=O)N3CCn4c(C)nnc4C3)c2C)c1`, the Percent Effect in assay [1] is 3.51%; in assay [2], 36.2%.

For `O=C(c1cnccn1)N1CCN2C[C@H](OCc3ccccn3)C[C@H]2C1`, the Percent Effect is 4.4% in assay [1] and -7.9% in assay [2].

Turning to `Cc1cnc(CN(C)C2CCN(CC(=O)Nc3c(C)n[nH]c3C)C2)o1` (configuration not stated), the Percent Effect in assay [1] is -2.74%; in assay [2], -14.3%.

Turning to `CN(CC1(O)CCCN(c2ccccn2)C1)C(=O)Cc1ccsc1` (configuration not stated), the Percent Effect is 1.53% in assay [1] and 13.7% in assay [2].

Consider `CCNC(=O)c1ccoc1CN1c2ccccc2CC1C` (configuration not stated), for which the results for the Percent Effect in assay [1] and in assay [2] were 2.94% and -19.2%, respectively.

Consider `O=C(Cn1cnnn1)N1CCCCC1Cn1cccn1` (configuration not stated), for which the results for the Percent Effect in assay [1] and in assay [2] were -0.885% and 9.78%, respectively.

On to `O=C(c1ccno1)N1CC[C@@H]2O[C@@H](COCCN3CCCC3)CC[C@@H]21`, for which the results for the Percent Effect in assay [1] and in assay [2] were -0.779% and -4.5%, respectively.

Source of the values: ChEMBL document CHEMBL3988442, “University of Dundee, Small-Polar-MMV Screening Library” (2021).
